This is a sample that favours compounds with a hit; in the whole collection about 3.9% have one here.
ALR H2O2 inh: inhibitors of human ALR sulfhydryl oxidase, primary screen, biochemical, H2O2 detection, HRP-luminol luminescence, single point; inhibition, % (no concentration beside the values); purified ALR, DTT oxidation; 3.8% of 290,000 active;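 active = mean replicate inhibition above about 79%, with every replicate also reaching it, limit read from the data; inconclusive = only one of the two criteria met; inactive = mean below limit and not every replicate reaching it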
Target sequence (P55789 whole entry, looked up): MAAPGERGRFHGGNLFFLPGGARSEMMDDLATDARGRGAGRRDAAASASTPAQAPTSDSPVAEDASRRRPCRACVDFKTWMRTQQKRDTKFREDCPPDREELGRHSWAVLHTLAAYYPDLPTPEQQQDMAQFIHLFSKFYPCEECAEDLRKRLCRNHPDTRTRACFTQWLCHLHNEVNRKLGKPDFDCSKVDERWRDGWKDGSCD
UBC9 SUMO inh: inhibitors of in vitro SUMOylation cascade, primary screen, biochemical, HTRF, uHTS; inhibition, % at 35 µM; 0.36% of 290,000 active; HTRF SUMOylation assay, SAE1/SAE2 + UBC9; AID 2006, 2009; in the data active = inhibition above about 50%, passing the limit was not always enough; inconclusive = no clear call, values can overlap the other calls
Target sequence (P63279 whole entry, looked up): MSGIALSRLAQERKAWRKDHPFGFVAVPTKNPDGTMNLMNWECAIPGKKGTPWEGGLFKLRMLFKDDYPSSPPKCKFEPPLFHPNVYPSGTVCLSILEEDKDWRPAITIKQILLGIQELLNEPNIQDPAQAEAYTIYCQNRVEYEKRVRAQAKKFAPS
NTR1 ag: agonists of human NTR1, primary screen, imaging, U2OS cells, beta-arrestin-GFP, high content; Neurotensin receptor type 1 (Homo sapiens), P30989; NTR1-U2OS beta-arrestin-GFP spot imaging, agonist mode; activation, % at 20 µM; 0.17% of 330,000 active; AID 493036, 2011;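 active = activation at or above 40% of the spot to cytoplasm intensity ratio, with at least 20 cells analyzed; inconclusive = wells under 20 cells, flagged as cytotoxic or low count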;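 note: 0% = DMSO without peptide and 100% = 100 nM NTR1 peptide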
H9c2 protect: cardioprotection against H2O2-induced cell death, primary screen, uHTS, H9c2 cells, ATPLite luminescence; protection from H2O2 cell death, % at 20 µM; 0.63% of 360,000 active; AID 588492, 2011; H9c2 cardiomyocytes, H2O2 injury protection, 2 h;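 active = compounds giving at least 50% protection of heart cells from peroxide-induced death in the single-dose screen, raw or plate-pattern-corrected value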;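 note: 0% = DMSO wells with peroxide and 100% = DMSO wells without peroxide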
An asterisk follows results filed as active; ? = inconclusive; . = not tested or not shown; ! = repeats disagree.

SMILES	ALR H2O2 inh	UBC9 SUMO inh	NTR1 ag	H9c2 protect
COc1ccc(O)c(-c2cc(-c3ccccc3[N+](=O)[O-])[nH]n2)c1	99*	-14	0	-3
O=C(CN1CCOc2ccccc21)NCc1ccco1	51	20	-2	11
Cn1c(NCc2ccccc2)nc2c1c(=O)n(Cc1ccc(Br)cc1)c(=O)n2C	-1	6	12	29
CC1=C(C(=O)N2CCOCC2)CC(CC(=O)NCCCCc2ccccc2)C(=O)N1CCC1=CCCCC1 (stereo not given)	.	.	.	20
Nc1nc(O)c(N=Nc2ccc(S(N)(=O)=O)cc2)c(=O)[nH]1	-6	18	0	.
CCC(=O)N1CCc2cc(S(=O)(=O)NCCC(=O)N3CCN(c4cccc(C)c4)C(C)C3)ccc21 (stereo not given)	98*	2	-1	-9
CCOC(=O)COc1ccc2ccccc2c1/C=C/[N+](=O)[O-]	.	11	.	-16
COc1cc(CN2C[C@@H](CO)O[C@@H](n3cnc4c(NC5CCC5)ncnc43)C2)cc(OC)c1OC	.	.	.	6
COc1ccc(NC(=O)CSc2nc3c(c(=O)n2C)SCC3)cc1OC	99*	-4	0	3
N#C/C(=C\c1cc(O)c(O)c(O)c1)C(N)=O	99*	19	0	4
O=C(c1cnccn1)N(Cc1ccco1)C1(C(=O)NC2CCCC2)CCCCC1	10	2	0	10
COc1cc(C(CC(=O)N2CCCC2)c2c(OC)cc(OC)c3ccc(=O)oc23)cc(OC)c1OC (stereo not given)	-5	29	-3	5
CCOC(=O)N1CCC(N2Cc3cccc(C(=O)Nc4ccc(N(CC)CC)cc4C)c3C2=O)CC1	50	-9	5	1
COc1ccc(Cc2nnc(NC(=O)c3ccccc3F)s2)cc1OC	-6	93*	0	6
Cn1cccc1/C=N/NC(=O)Cc1cccs1	2	17	3	-6
CCOC(=O)N1CCN(S(=O)(=O)c2ccc(C(=O)Nc3sc4c(c3C(N)=O)CCN(CC)C4)cc2)CC1	10	-9	0	3
COc1ccc(-n2c(=O)c3c4c(sc3n3c(=S)[nH]nc23)CCCC4)cc1	96*	16	4	-4
Brc1cccc(C=Nc2cccc3ncccc23)c1	-43	.	-1	0
CCOC(=O)C1CCN(C(=O)c2ccc3c(=O)n4nc(Nc5ccccc5OC)sc4nc3c2)CC1	.	.	.	71*
O=c1[nH][nH]c2c(N=Cc3ccccc3O)ccc(F)c12	.	66*	.	5
C=CCc1cccc(/C=N/NC(=O)CNc2ccccc2OC)c1O	-7	-55	4	63*
O=C(NCC1CCCO1)C1CCCN1C(=O)Nc1ccc(Cl)c(Cl)c1 (stereo not given)	-5	-4	-2	-4
COc1ccc(/C=N/N=C/c2ccc(OC)c(OC)c2)cc1OC	.	2	0	3
N#Cc1c(-c2ccccc2)nc(SCC(=O)Nc2ccc(OC(F)(F)Cl)cc2)[nH]c1=O	99*	23	-1	2
O=C1CC(c2ccc(Cl)c(Cl)c2)CC(O)=C1C=NCCN1CCNCC1 (stereo not given)	.	-7	.	.
SMILES	ALR H2O2 inh	UBC9 SUMO inh	NTR1 ag	H9c2 protect
CC(=O)N1CCN=C1SCc1ccccc1Cl	101*	-11	0	0
CCOc1cc(/C=N/Nc2ccccc2Cl)ccc1OCC(=O)O	99*	-15	.	4
COc1cc(CNc2ccc3c(c2)CCC3)cc(OC)c1O	99*	17	-1	-2
C=CCOc1ccc(/C=C\c2nc(O)c([N+](=O)[O-])c(=O)[nH]2)cc1OCC	97*	9	0	2
COc1ccc(CNC(=O)C2CC=CCC2C(=O)O)cc1OC (stereo not given)	-8	-4	-1	5
CCS(=O)(=O)c1ccc2c(c1)N(S(=O)(=O)c1cccs1)CC(C(=O)O)O2 (stereo not given)	2	13	0	0
Cc1ccc(CSCC(=O)Nc2ccc(N3CCOCC3)cc2N2CCOCC2)cc1	98*	.	5	-1
COc1ccccc1NS(=O)(=O)c1ccc2c(c1)NC(=O)CC(=O)N2	3	2	0	20
COc1ccc(-c2cc(C(=O)N3CCCCCC3)c3ccccc3n2)cc1OC	.	.	.	0
CCCC(=O)Nc1nnc(-c2ccc3c(c2)OCCO3)o1	-5	12	-1	-2
CC1CCc2c(sc(NC(=O)c3ccccc3C(=O)O)c2C#N)C1 (stereo not given)	97*	12	0	-5
CCCCC(CCC(=O)O)(C(=O)OCC)c1csc(Nc2ccccc2)n1 (stereo not given)	96*	16	0	9

High-throughput results as filed in PubChem.
